Shown are actives, neighbours in structure and some others; about 2.1% of the full set was active somewhere.
PrP 5UTR inh: inhibition of PrP 5' UTR reporter expression | cell-based PrP 5' UTR mRNA reporter, plate reader | inhibition, % (no concentration beside the values) | 340,000 tested, 0.35% active | AID 488862; in the data active = inhibition above about 52%
PfHsp40 rescue: rescue of PfHsp40-mediated yeast toxicity. S. cerevisiae expressing PfHsp40, growth rescue, ATP luminescence. growth rescue, % at 12.5 µM. 340,000 tested, 0.68% active. AID 504582; in the data active = growth rescue above about 28%, passing the limit was not always enough;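 note: yeast W303a lacking pdr1 and pdr3 grown in galactose medium; growth measured after three days at 30 °C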
ugtP null kill: compounds lethal to S. aureus RN4220 ugtP deletion mutant. growth inhibition, % (concentration not given with the values). 330,000 tested, 0.54% active. AID 1259309. OD600 growth, 16 h; in the data active = growth inhibition above about 68%
Sa RN4220 lethal: kills Staphylococcus aureus RN4220. S. aureus RN4220 growth, OD600, 16 h. inhibition, % (no concentration beside the values). 330,000 tested, 0.33% active. AID 1259311; in the data active = inhibition above about 85%
PrPC surface inh: reduces human prion protein on the cell surface; P04156; cell surface PrPC, TR-FRET read-out; inhibition, % at 13.8 µM; 370,000 tested, 0.43% active; AID 720596; in the data active = inhibition above about 24%
CCHF vOTU inh-1: CCHFV vOTU protease inhibition | Pep-AMC fluorescence | inhibition, % at 11.5 µM | 370,000 tested, 0.55% active
CCHF vOTU inh-2: confirmation of CCHF virus vOTU protease inhibitors. shares compounds with CCHF vOTU inh-1. Recombinant CCHFV vOTU, Pep-AMC fluorescence. inhibition, % at 11.5 µM. 1,900 tested, 17% active. AID 686976
Hits are given with their value; 0 = inactive; ? = inconclusive; - = no result given; ! = not confirmed by another sample. Cut-off read from the data, not from the text of the source, unless noted: active = inhibition above about 30%; inactive = the rest.

SMILES | PrP 5UTR inh | PfHsp40 rescue | ugtP null kill | Sa RN4220 lethal | PrPC surface inh | CCHF vOTU inh-1 | CCHF vOTU inh-2
CCOCCCn1c(N)c(C(=O)Nc2sc3c(c2C(=O)OC)CCCC3)c2nc3ccccc3nc21 | 0 | 0 | 0 | 0 | 0 | 31 | 0
CN(CCCN1CCOCC1)C(=O)c1cc(COc2cccc(C(F)(F)F)c2)on1 | 0 | 0 | 0 | 0 | 0 | 0 | -
O=C1C=C(c2ccc(F)cc2OCc2ccccc2)CC(c2ccc3c(c2)OCO3)C1 (stereo not drawn) | - | - | 0 | 0 | - | - | -
CN(C(=S)Nc1ccc(SC(F)F)cc1)c1ccc(O)cc1 | 0 | 0 | 0 | 0 | 0 | 30 | 0
O=C1C(Cl)=C(NCc2ccco2)C(=O)c2ccccc21 | 0 | ? | 0 | 0 | 0 | 106.8 | 81.4
O=c1[nH][nH]cc1C=Nc1ccccc1O | 0 | 0 | 0 | 0 | 0 | 0 | -
c1ccc(-c2cn(CC3CCC(Cn4cc(-c5ccccn5)nn4)O3)nn2)nc1 (stereo not drawn) | - | - | 0 | 0 | - | - | -
CC(Oc1ccc(C(C)(C)C)cc1)c1ccnc2nc(N=CN(C)C)nn12 (stereo not drawn) | - | - | 0 | 0 | - | - | -
COc1ccccc1/C=C1/C(=O)N(c2ccccc2)N=C1C | 0 | - | - | - | 0 | 71 | 0
Cc1ccc(NN=C(C#N)C(N)=S)cc1C | - | - | 0 | 0 | - | - | -
C=CC1c2cc(C)ccc2N(S(=O)(=O)c2ccc(C)cc2)C(c2ccc(OC(C)=O)cc2)C1(C#N)C#N (stereo not drawn) | - | - | 0 | 0 | - | - | -
Cc1ccc(S(=O)(=O)NC2=C(N3CCN(c4ccccc4F)CC3)C(=O)c3ccccc3C2=O)cc1 | 0 | 0 | - | - | 0 | 53.1! | 0
COC(=O)/C=C1\OCc2cc(OC)c(OC)cc21 | - | - | - | - | 0 | 37 | 0
O=C(Cc1ccc(Cl)cc1Cl)NC1CCCCCC1 | 0 | 0 | 0 | 0 | 0 | 0 | -
NS(=O)(=O)c1ccc(NN=Cc2ccc[nH]2)c([N+](=O)[O-])c1 | - | - | 0 | 0 | - | - | -
CC(=O)c1ccc(N2CCN(C(=O)c3ccc(OCc4c(C)noc4C)cc3)CC2)cc1 | 0 | 0 | 0 | 0 | 0 | 34 | 0
CC1CC=CC2C1C(=O)N(Cc1ccccc1)C2c1ccc(F)c(C=Cc2ccccc2)c1 (stereo not drawn) | - | - | 0 | 0 | - | - | -
O=C(NC1CCC(=O)N(C(CSc2ccc(Br)cc2)Cc2ccccc2)CC1)OCc1ccccc1 (stereo not drawn) | - | - | 0 | 0 | - | - | -
COc1cccc(Oc2ccc(S(=O)(=O)N3CCCC3)cc2[N+](=O)[O-])c1 | 0 | 0 | - | - | 0 | 34 | 0
O=C(CC1CC=CCCC(Cc2ccc(F)cc2)C(=O)OCC(c2ccccc2)NC1=O)NCCO (stereo not drawn) | - | - | 0 | 0 | - | - | -
CCn1c(COc2cccc(C)c2)nnc1SCC(=O)Nc1cccc(C(=O)O)c1 | 0 | 0 | 0 | 0 | 0 | 0 | -
CCOC(=O)C1(CCCc2ccccc2)CCN(C(=O)Cc2nonc2C)CC1 | 0 | 0 | 0 | 0 | 0 | 31 | 0
Cc1ccc(NN=Cc2ccc(N3CCOCC3)cc2)cc1C | - | - | 0 | 0 | - | - | -
Fc1cccc(CNc2ncnc3ccc(-c4ccc5c(c4)OCO5)cc23)c1 | 0 | 0 | 0 | 0 | 0 | 30 | 0
C[C@]12CCC(=O)C[C@@H]1CC[C@@H]1[C@@H]2CC[C@]2(C)[C@@H](O)CC[C@@H]12 | 0 | 0 | 0 | 0 | 0 | 0 | -
SMILES | PrP 5UTR inh | PfHsp40 rescue | ugtP null kill | Sa RN4220 lethal | PrPC surface inh | CCHF vOTU inh-1 | CCHF vOTU inh-2
CN(C)c1ccc(C=Nc2ccc(N(C)C)cc2)cc1 | 0 | 0 | 0 | 0 | 0 | 68 | 0
CC(CC(=O)OCC(=O)NCc1ccc(Cl)cc1)c1ccccc1 (stereo not drawn) | 0 | 0 | 0 | 0 | 0 | 33 | 0
CC(NS(=O)(=O)/C=C/c1ccccc1)C(=O)O (stereo not drawn) | 0 | 0 | 0 | 0 | 0 | 31.9 | 0
CCN1C(=O)C2C(C1=O)C(c1cccc(OC)c1)N1C(=O)c3ccccc3NC(=O)C21 (stereo not drawn) | - | - | 0 | 0 | - | - | -
Cc1ccc(S(=O)(=O)CCC(=O)NCCN2C(=O)S/C(=C\c3ccccc3)C2=O)cc1 | 0 | 0 | 0 | 0 | 0 | 40.2 | 0
Cc1cc(/C=C(\C#N)C(=O)Nc2ccccc2F)c(C)[nH]1 | 0 | 0 | 0 | 0 | 0 | 33 | 0
Oc1cccc(C=NNc2nncc(-c3ccccc3)n2)c1 | - | - | 0 | 0 | - | - | -
CC(=O)NS(=O)(=O)c1ccc(Nc2ccc([N+](=O)[O-])c3nonc23)cc1 | 0 | 0 | 0 | 0 | 0 | 30 | 0
CC1CN(C(C)CO)C(=O)c2cccc(NC(=O)C3CCCCC3)c2OC1CN(C)S(C)(=O)=O (stereo not drawn) | - | - | 0 | 0 | - | - | -
CCCN(CC(=O)Nc1ccccc1OC)C(=O)c1ccc2[nH]c3c(c2c1)CC(C)CC3 (stereo not drawn) | 0 | 0 | 0 | 0 | 0 | 38.3 | 0

Compound activity (PubChem BioAssay)
